Screens (PubChem)
HCV NS3h FP = HCV NS3 helicase inhibitors, primary screen, biochemical, fluorescence polarization, ChemBridge library; Hepatitis C virus NS3 helicase; NS3h Cy5-dT15 DNA binding; inhibition, % at 100 µM; 16,000 compounds, 1.6% hits; AID 687043, 2013;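 active = inhibition above the average over every tested compound plus 3 SD, cut at about 40% in these data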
Cy5 interf NS3h = Cy5 fluorescence quenchers or enhancers, artefact control for HCV NS3 helicase inhibitor project, biochemical, ChemBridge library, Cy5 readout | AID 720488, 2013 | Cy5-dT15 DNA with NS3h, fluorescence interference; actives lie on both sides; signal over control mean, under 1 quenches | 16,000 compounds, 6% hits | fluorescence interference ratio at 100 µM;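 active = compound fluorescence over control fluorescence at most 0.8, a quencher, or at least a set upper limit, an enhancer; inactive = ratio between 0.8 and the set upper limit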
NS3h confirm = HCV NS3 helicase inhibitors, retest, confirmation, biochemical, fluorescence polarization, ChemBridge library | shares compounds with HCV NS3h FP | NS3h binding to Cy5-dT15 DNA | inhibition, % at 100 µM | 240 compounds, 20% hits;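 active = percent inhibition of 50% or more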
SSB FP counter = E. coli SSB-DNA binding inhibitors, counter-screen for HCV NS3 helicase inhibitor project, biochemical, fluorescence polarization, selected ChemBridge compounds | 240 compounds, 40% hits | inhibition, % at 100 µM | shares compounds with HCV NS3h FP | AID 720486, 2013 | E. coli SSB binding Cy5-dT15;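 active = inhibition of at least 50%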;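 also: displacers lower Cy5 polarization so higher inhibition means more SSB displaced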
Target sequence (P0AGE0 whole entry, looked up): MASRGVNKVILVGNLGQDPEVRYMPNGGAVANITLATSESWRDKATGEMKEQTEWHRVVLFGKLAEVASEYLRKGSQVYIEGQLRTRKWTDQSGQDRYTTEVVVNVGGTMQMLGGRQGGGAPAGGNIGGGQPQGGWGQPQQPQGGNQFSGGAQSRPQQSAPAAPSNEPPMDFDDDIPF
Cy5 SSB fluor CB = Cy5 fluorescence interference with SSB-bound oligo, artefact control for HCV NS3 helicase inhibitor project, biochemical, E. coli SSB, selected ChemBridge compounds. 240 compounds, 8% hits. Cy5-dT15/E. coli SSB fluorescence interference; actives lie on both sides. fluorescence interference ratio at 100 µM. shares compounds with HCV NS3h FP;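 active = fluorescence interference ratio at or above 1.2, signal boosting, or at or below 0.8, signal quenching; inactive = ratio between 0.8 and 1.2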;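 also: ratio of compound well signal to mean negative control signal so 1 means no effect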
Cy5 interf conf = Cy5-DNA-NS3h complex fluorescence interference, confirmation, artefact control for HCV NS3 helicase inhibitor project, biochemical, ChemBridge library. Cy5-dT15 DNA/NS3h fluorescence interference counterscreen. 240 compounds, 44% hits. fluorescence interference ratio at 100 µM, hits read low. shares compounds with HCV NS3h FP;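 active = fluorescence interference ratio at or below 0.8 quencher or at or above a set limitenhancer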;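 also: ratio of compound fluorescence to mean of negative controls so 1 means no interference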
Starred values were filed as active, the others as inactive. Most compounds without a hit are left out; they make up all but 7.6% or so of the library.

SMILES	HCV NS3h FP	Cy5 interf NS3h	others
O=c1oc2ccccc2c(O)c1C(c1ccccc1F)c1c(O)c2ccccc2oc1=O	10	1.2
COc1ccc(CN2CCN(Cc3cc(Br)ccc3O)CC2)cc1	-8	0.94
O=C1NC(=O)N(c2ccccc2Cl)C(=O)C1=Cc1ccccc1	0	1
CC(C)(NO)C(=O)c1ccc(F)cc1	-6	0.89
Cc1cc(C=C2C(=O)NC(=O)NC2=O)c(C)n1-c1cccnc1	47*	1.1	NS3h confirm=-3;SSB FP counter=8;Cy5 SSB fluor CB=1;Cy5 interf conf=0.76*
Cc1cc(C=C2C(=O)NC(=O)NC2=O)c(C)n1C	-2	0.93
